{"source": "PubChem BioAssay (NCATS)", "note": "Records with an inconclusive call do not appear. Unmarked numbers belong to inactive results. Activity calls are given as the source filed them. Calls follow the shape of the dose curve; as a rule, active = well fitted curve in the direction sought with a large enough effect; inconclusive = small, poorly fitted or top-dose-only effect, or another doubt; inactive = no such curve, though single readings can be large; an effect the other way counts as inactive or inconclusive.", "data": [{"assay": "qHTS to identify inhibitors of the type 1 interferon - major histocompatibility complex class I in skeletal muscle: primary screen against the NCATS Pharmaceutical Collection (AID 1347407); also: % is scaled to controls: 0 for no effect and ±100 for the full control effect", "settings": "human skeletal muscle cells, IFN-b-induced MHC-I HiBiT luminescence, 24 h; series mostly up to 45.9 µM; activity change, negative = inhibition: at the top concentration", "outline": "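Immortalized human myoblasts (C25cl48) with HiBiT knocked into endogenous HLA-B*08:01 were stimulated with 4 ng/ml IFN-beta and treated with compounds (8-point, 1:5, top 46 uM final) for 24 h at 37 C; HiBiT lytic luminescence read.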", "values": [{"smiles": "CCN[C@@H]1C[C@H](N)[C@@H](OC2OC(CN)=CCC2N)[C@H](O)[C@H]1O[C@H]1OC[C@](C)(O)[C@H](NC)[C@H]1O", "note": "(stereo partly specified)", "activity change, negative = inhibition": "4.01% [at 0.727 µM]"}, {"smiles": "Clc1cccc(C(c2ccc3nc[nH]c3c2)n2ccnc2)c1", "note": "(stereo unspecified)", "activity change, negative = inhibition": "4.39%"}, {"smiles": "O=c1[nH]c(=O)n([C@H]2C[C@H](O)[C@@H](CO)O2)cc1F", "activity change, negative = inhibition": "6.59%"}, {"smiles": "CCCCC(CC)CN1CN(CC(CC)CCCC)CC(C)(N)C1", "note": "(stereo unspecified)", "activity change, negative = inhibition": "-6.75%"}, {"smiles": "Nc1nc(Cl)nc2c1ncn2[C@@H]1O[C@H](CO)[C@@H](O)[C@@H]1F", "activity change, negative = inhibition": "-18.9%"}, {"smiles": "CC(=O)O[C@]1(C(C)=O)CC[C@H]2[C@@H]3C=C(C)C4=CC(=O)CC[C@]4(C)[C@H]3CC[C@@]21C", "activity change, negative = inhibition": "-0.54%"}, {"smiles": "CCCCCCCCCCCCCC(=O)OC(C)C", "activity change, negative = inhibition": "-5.68%"}, {"smiles": "FC1(F)C(F)(F)C(F)(F)C2(F)C(F)(F)C(F)(F)C(F)(F)C(F)(F)C2(F)C1(F)F", "note": "(stereo unspecified)", "activity change, negative = inhibition": "7.75%"}, {"smiles": "CC(=O)NO", "activity change, negative = inhibition": "-9.64%"}, {"smiles": "C=C[C@@]1(C)CC(=O)[C@]2(O)[C@@]3(C)[C@@H](O)CCC(C)(C)[C@@H]3[C@H](O)[C@H](OC(C)=O)[C@@]2(C)O1", "activity change, negative = inhibition": "-26.7%"}, {"smiles": "Nc1ccc(S(=O)(=O)NCc2ccccc2)cc1", "activity change, negative = inhibition": "5.85%"}, {"smiles": "CCOC(=O)[C@H](CCc1ccccc1)N[C@@H](C)C(=O)N1[C@H](C(=O)O)C[C@@H]2CCC[C@@H]21", "activity change, negative = inhibition": "-0.197%"}, {"smiles": "CN1CCN(C2=Nc3ccccc3Sc3ccc(Cl)cc32)CC1", "activity change, negative = inhibition": "-1.09%"}, {"smiles": "C=CCN1CCc2nc(N)sc2CC1", "activity change, negative = inhibition": "0.526%"}, {"smiles": "NC(=O)n1c(O)c(C(=O)c2cccs2)c2cc(Cl)ccc21", "activity change, negative = inhibition": "-28.2%"}, {"smiles": "CCOC(=O)c1c(N)sc2c1CCN(Cc1ccccc1)C2", "activity change, negative = inhibition": "-5.84%"}, {"smiles": "CC(=O)O[C@H]1C[C@@H]2CC[C@@H]3[C@H](CC[C@@]4(C)[C@H]3C[C@H]([N+]3(C)CCCCC3)[C@@H]4OC(C)=O)[C@@]2(C)C[C@@H]1N1CCCCC1", "activity change, negative = inhibition": "18.5%"}, {"smiles": "Nc1nc(N)c(-c2ccccc2)s1", "activity change, negative = inhibition": "21%"}, {"smiles": "CCCCCCCCNC(C)C(O)c1ccc(SC(C)C)cc1", "note": "(stereo unspecified)", "activity change, negative = inhibition": "-11.8%"}, {"smiles": "O=S(c1cc(Cl)cc(Cl)c1O)c1cc(Cl)cc(Cl)c1O", "activity change, negative = inhibition": "1.78%"}, {"smiles": "CCCCCCCCCCCCOCCOCCOCCOCCOCCOCCOCCOCCOCCO", "activity change, negative = inhibition": "4.8%"}, {"smiles": "COc1cc([C@H]2Oc3cc([C@H]4Oc5cc(O)cc(O)c5C(=O)[C@@H]4O)ccc3O[C@@H]2CO)ccc1O", "activity change, negative = inhibition": "-15.9%"}, {"smiles": "O=C(O)C1(C(=O)O)CCC1.[NH2-].[NH2-].[Pt+2]", "activity change, negative = inhibition": "1.28%"}, {"smiles": "CCOc1ccccc1C(N)=O", "activity change, negative = inhibition": "27.9%"}, {"smiles": "C[N+]12CCC(CC1)C(OC(=O)C(O)(c1ccccc1)c1ccccc1)C2", "note": "(stereo unspecified)", "activity change, negative = inhibition": "6.09%"}, {"smiles": "C/C=C/C=N/NC(=O)c1ccncc1", "activity change, negative = inhibition": "-4.26%"}, {"smiles": "C#C[C@]1(O)CC[C@H]2[C@@H]3CCC4=CC(=O)CC[C@@H]4[C@H]3CC[C@@]21CC", "activity change, negative = inhibition": "13.5%"}, {"smiles": "CC(=O)Nc1ccc(CC(=O)O)cc1", "activity change, negative = inhibition": "6.06%"}, {"smiles": "C/C=C/c1ccc(O)c(OC)c1", "activity change, negative = inhibition": "-4.44%"}, {"smiles": "C#C[C@]1(O)CC[C@H]2[C@@H]3[C@H](C)CC4=C(CCC(=O)C4)[C@H]3CC[C@@]21C", "activity change, negative = inhibition": "-7.68%"}, {"smiles": "CCN1/C(=C/C=C/c2sc3ccccc3[n+]2CC)Sc2ccccc21", "activity change, negative = inhibition": "5.88% [at 19 µM]"}, {"smiles": "Cc1c[nH]c2ccccc12", "activity change, negative = inhibition": "2.71%"}, {"smiles": "C#C[C@]1(O)CC[C@H]2[C@@H]3CCc4cc(OC)ccc4[C@H]3CC[C@@]21C", "activity change, negative = inhibition": "1.72%"}, {"smiles": "CN(Cc1ccc(C(C)(C)C)cc1)Cc1cccc2ccccc12", "activity change, negative = inhibition": "-5.07%"}, {"smiles": "O=C1[C@H](CC[C@H](O)c2ccc(F)cc2)[C@@H](c2ccc(O)cc2)N1c1ccc(F)cc1", "activity change, negative = inhibition": "10.1%"}, {"smiles": "Cc1ccc(-c2ncc(Cl)cc2-c2ccc(S(C)(=O)=O)cc2)cn1", "activity change, negative = inhibition": "4.75%"}, {"smiles": "OCc1ccccn1", "activity change, negative = inhibition": "-3.19%"}, {"smiles": "Cc1ccc(O)c([C@H](CCN(C(C)C)C(C)C)c2ccccc2)c1", "activity change, negative = inhibition": "-23.1%"}]}, {"assay": "qHTS to identify inhibitors of the type 1 interferon - major histocompatibility complex class I in skeletal muscle: primary screen against the NCATS Mechanism Interrogation Plate v5.0 (MIPE) Libary (AID 1347411); also: nearly all actives have a fitted effect of over 65% in size; also: potency is read from the fitted curve at half-maximal effect;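 as to activity change, negative = inhibition: plate controls were vehicle for no effect and reference inhibitor for full effect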", "settings": "iHSKM cells + IFN-b, HiBiT-tagged MHC-I luminescence, 24 h; series mostly up to 45.8 µM; activity change, negative = inhibition: at the top concentration", "outline": "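Immortalized human myoblasts (C25cl48) with HiBit knocked into endogenous HLA-B*08:01 were stimulated with 4 ng/ml IFN-beta and given compounds in 11-point 1:3 titration from 46 uM. After 24 h at 37 C, lytic HiBiT luminescence was read.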", "units": {"activity change, negative = inhibition": "%"}, "values": [{"smiles": "Clc1cccc(C(c2ccc3nc[nH]c3c2)n2ccnc2)c1", "note": "(stereo unspecified)", "activity change, negative = inhibition": -12.6}, {"smiles": "O=c1[nH]c(=O)n([C@H]2C[C@H](O)[C@@H](CO)O2)cc1F", "activity change, negative = inhibition": 6.9}, {"smiles": "Nc1nc(Cl)nc2c1ncn2[C@@H]1O[C@H](CO)[C@@H](O)[C@@H]1F", "activity change, negative = inhibition": -11.5}, {"smiles": "CC(=O)O[C@]1(C(C)=O)CC[C@H]2[C@@H]3C=C(C)C4=CC(=O)CC[C@]4(C)[C@H]3CC[C@@]21C", "activity change, negative = inhibition": -25}, {"smiles": "CCOC(=O)[C@H](CCc1ccccc1)N[C@@H](C)C(=O)N1[C@H](C(=O)O)C[C@@H]2CCC[C@@H]21", "activity change, negative = inhibition": -10.6}, {"smiles": "CC(=O)O[C@H]1C[C@@H]2CC[C@@H]3[C@H](CC[C@@]4(C)[C@H]3C[C@H]([N+]3(C)CCCCC3)[C@@H]4OC(C)=O)[C@@]2(C)C[C@@H]1N1CCCCC1", "activity change, negative = inhibition": -3.97}, {"smiles": "COc1cc([C@H]2Oc3cc([C@H]4Oc5cc(O)cc(O)c5C(=O)[C@@H]4O)ccc3O[C@@H]2CO)ccc1O", "activity change, negative = inhibition": -25.5}, {"smiles": "C#C[C@]1(O)CC[C@H]2[C@@H]3CCC4=CC(=O)CC[C@@H]4[C@H]3CC[C@@]21CC", "activity change, negative = inhibition": -35.5}, {"smiles": "CCCCCN=C(N)N/N=C/c1c[nH]c2ccc(OC)cc12", "Potency": "6.58 µM (active)"}, {"smiles": "C#C[C@]1(O)CC[C@H]2[C@@H]3[C@H](C)CC4=C(CCC(=O)C4)[C@H]3CC[C@@]21C", "activity change, negative = inhibition": 5.06}, {"smiles": "C#C[C@]1(O)CC[C@H]2[C@@H]3CCc4cc(OC)ccc4[C@H]3CC[C@@]21C", "activity change, negative = inhibition": 0.586}, {"smiles": "O=C1[C@H](CC[C@H](O)c2ccc(F)cc2)[C@@H](c2ccc(O)cc2)N1c1ccc(F)cc1", "activity change, negative = inhibition": -7.06}, {"smiles": "Cc1ccc(-c2ncc(Cl)cc2-c2ccc(S(C)(=O)=O)cc2)cn1", "activity change, negative = inhibition": -1.97}]}]}
